The source of these data is PubChem BioAssay (NCATS).

Records with an inconclusive call do not appear. The source made the active and inactive calls. Unless noted, calls follow the shape of the dose curve; as a rule, active = well fitted curve in the direction sought with a large enough effect; inconclusive = small, poorly fitted or top-dose-only effect, or another doubt; inactive = no such curve, though single readings can be large; an effect the other way counts as inactive or inconclusive.

The target of assay [1] is Galactokinase (Homo sapiens) (UniProt P51570). As to the kind of experiment: qHTS Validation Assay for Inhibitors of Human Galactokinase (GALK) (AID 493189). An outline of the steps:
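GALK (5 nM) with 35 uM ATP and 100 uM galactose in HEPES pH8.0, MgCl2, NaCl, DTT, BSA; 1 h at room temperature. Residual ATP read by Kinase-Glo Plus luminescence after 10 min.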

Assay [2] is described as follows: Validation screen for small molecules that induce DNA re-replication in SW480 colon adenocarcinoma cells (AID 504364). Also: potency is read from the fitted curve at half-maximal effect. An outline of the steps:
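SW480 cells seeded at 250 per well were exposed to compound or DMSO for 48 hr at 37 C, 5% CO2, then stained with Hoechst for 40 min. DNA content per nucleus was imaged (405 nm ex, 500-530 nm em).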

The target in assay [3] is Peptidyl-prolyl cis-trans isomerase NIMA-interacting 1 (Homo sapiens) (UniProt Q13526). The experiment in a line: qHTS Validation Assay to Find Inhibitors of Pin1 (AID 504536; active = well fitted inhibition curve with a large enough effect in the polarisation, with a control signal flat, not every such curve was filed as active; the % refers to the polarisation; also: potency is read from the fitted curve at half-maximal effect). The procedure, abridged:
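Fluorescence polarization competition: compounds (titration) displace HiFluor-488-labeled Pin1-1b peptide from Pin1 (0.3 uM final) in pH 7.5 HEPES buffer with DTT, 10 min at room temperature; %Activity normalized to no-enzyme wells, curves fitted.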
A general note: In qHTS, concentration-response curves come from the screen itself.

Assay [4] deals with Phosphoglycerate kinase, glycosomal (Trypanosoma brucei brucei) (UniProt P07378). As to the kind of experiment: qHTS Validation Assay to Find Inhibitors of Phosphoglycerate Kinase (AID 504547). Also: potency is read from the fitted curve at half-maximal effect. The procedure, abridged: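 Substrate/PGK mix plus compound; reaction started with GAPDH (100nM final) to form 1,3-BPG; 60 min RT; Kinase-Glo Plus 10 min; luminescence. TEA 100mM pH 7.6, MgCl2 5mM, Tween-20 0.01%.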
Chain of Phosphoglycerate kinase, glycosomal (Trypanosoma brucei brucei) (P07378 whole entry, looked up): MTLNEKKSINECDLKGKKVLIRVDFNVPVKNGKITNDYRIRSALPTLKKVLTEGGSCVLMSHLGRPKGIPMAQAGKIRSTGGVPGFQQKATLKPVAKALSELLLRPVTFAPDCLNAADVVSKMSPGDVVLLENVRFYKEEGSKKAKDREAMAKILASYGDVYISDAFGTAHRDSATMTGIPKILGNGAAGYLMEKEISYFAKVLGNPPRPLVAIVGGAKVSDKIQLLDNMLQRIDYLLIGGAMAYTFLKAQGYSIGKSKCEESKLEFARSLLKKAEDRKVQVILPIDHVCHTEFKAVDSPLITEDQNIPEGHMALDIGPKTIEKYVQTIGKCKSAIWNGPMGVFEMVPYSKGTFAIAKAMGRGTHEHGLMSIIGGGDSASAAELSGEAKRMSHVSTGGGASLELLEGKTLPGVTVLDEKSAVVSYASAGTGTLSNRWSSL

Assay [5] concerns the target phosphoglycerate mutase (Leishmania major) (UniProt Q4Q090). The experiment in a line: qHTS Validation Assay to Find Inhibitors of Phosphoglycerate Mutase (AID 504548).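 Also: end-point luminescence from Kinase-GloPlus after the PGAM reaction; series mostly up to about 58 µM.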 Particulars: Potency: inhibition qHTS. The procedure, abridged: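 L. major PGAM (1.25nM final) was added to substrate buffer and pinned compound, incubated 45 minutes at room temperature, then Kinase-GloPlus added; luminescence read after 10 minutes. Buffer: 100 mM TEA pH 7.6, 5 mM MgCl2, 0.01% Tween-20.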

Assay [6] can be described thus: Inducers of the Endoplasmic Reticulum Stress Response (ERSR) in human glioma: Validation (AID 504836). The procedure, abridged: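 Stably transfected U87-MG human glioma cells carrying a GRP78-based luminescent sensor were seeded at 1000 cells/well, pin-dosed with compounds and incubated 16 h. Luciferase reagent was then added, and end-point luminescence was read after 10 min at room temperature.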

Assay [7] concerns the target Ubiquitin carboxyl-terminal hydrolase 1 (Homo sapiens) (UniProt O94782). The experiment in a line: Inhibitors of USP1/UAF1: Pilot qHTS (AID 504865).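 Also: rhodamine fluorescence freed from ubiquitin-rhodamine substrate followed over time; top concentration of the series differs between compounds; nearly all actives have a fitted effect of over 35% in size.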 The procedure, abridged:
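USP1/UAF1 complex (1nM) preincubated with compound 15 min at room temperature, then Ub-Rho substrate (150nM final) added. Fluorescence read kinetically at 480/540 nm, 6 reads every 60 seconds. Buffer: 50mM HEPES pH 7.8, 0.5mM EDTA, 0.1 mg/ml BSA, 1mM TCEP, 0.01% Tween-20.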

Assay [8] is described as follows: qHTS for Inhibitors of ATXN expression: Validation of Cytotoxic Assay (AID 588349). An outline of the steps: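 HEK293 cells were dosed with titrated compounds for 72 hr at 37 degrees C. Viability was read by CellTiter Glo luminescence, with intracellular ATP as the marker of cell survival.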
Assay [9] can be described thus: qHTS for Inhibitors of ATXN expression: Validation (AID 588378). Also: nearly all actives have a fitted effect of over 75% in size. Also: potency is read from the fitted curve at half-maximal effect. An outline of the steps: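 Luminescence from an ATXN2-FFLuc reporter in HEK293 cells served as read-out after 24 h compound treatment at 37 degrees C; CellTiter-Fluor fluorescence was recorded first to assess viability.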
For assay [10], the target named is DNA dC->dU-editing enzyme APOBEC-3G (Homo sapiens) (UniProt Q9HC16). The experiment in a line: qHTS for inhibitors of Vif-A3G interactions: Validation (AID 588379). The procedure, abridged: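 HeLa cells stably expressing Vif and A3G-eYFP, 700 cells/well, incubated overnight at 37 deg C, then exposed to compound overnight at 37 deg C. Inhibition of Vif-mediated degradation read as increased yellow fluorescence (Ex 488/Em 500-530) by laser-scanning cytometry.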
Chain of DNA dC->dU-editing enzyme APOBEC-3G (Homo sapiens) (Q9HC16 whole entry, looked up): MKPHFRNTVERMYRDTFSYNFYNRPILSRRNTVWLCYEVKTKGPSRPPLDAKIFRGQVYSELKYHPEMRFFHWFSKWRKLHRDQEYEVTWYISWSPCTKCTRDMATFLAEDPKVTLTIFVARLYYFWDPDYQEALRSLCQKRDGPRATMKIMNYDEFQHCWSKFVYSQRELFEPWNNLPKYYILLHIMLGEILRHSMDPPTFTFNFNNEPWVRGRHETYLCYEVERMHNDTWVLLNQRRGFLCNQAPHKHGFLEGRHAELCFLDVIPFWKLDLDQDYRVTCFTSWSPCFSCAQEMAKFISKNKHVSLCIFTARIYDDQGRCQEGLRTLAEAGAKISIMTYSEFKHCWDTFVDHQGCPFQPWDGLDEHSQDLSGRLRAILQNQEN

Chain of Peptidyl-prolyl cis-trans isomerase NIMA-interacting 1 (Homo sapiens) (Q13526 whole entry, looked up): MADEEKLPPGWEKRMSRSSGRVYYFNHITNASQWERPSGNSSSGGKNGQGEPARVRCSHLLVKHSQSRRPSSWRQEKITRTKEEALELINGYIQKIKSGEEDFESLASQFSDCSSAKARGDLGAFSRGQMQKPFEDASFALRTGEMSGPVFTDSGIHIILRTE
Chain of Ubiquitin carboxyl-terminal hydrolase 1 (Homo sapiens) (O94782 whole entry, looked up): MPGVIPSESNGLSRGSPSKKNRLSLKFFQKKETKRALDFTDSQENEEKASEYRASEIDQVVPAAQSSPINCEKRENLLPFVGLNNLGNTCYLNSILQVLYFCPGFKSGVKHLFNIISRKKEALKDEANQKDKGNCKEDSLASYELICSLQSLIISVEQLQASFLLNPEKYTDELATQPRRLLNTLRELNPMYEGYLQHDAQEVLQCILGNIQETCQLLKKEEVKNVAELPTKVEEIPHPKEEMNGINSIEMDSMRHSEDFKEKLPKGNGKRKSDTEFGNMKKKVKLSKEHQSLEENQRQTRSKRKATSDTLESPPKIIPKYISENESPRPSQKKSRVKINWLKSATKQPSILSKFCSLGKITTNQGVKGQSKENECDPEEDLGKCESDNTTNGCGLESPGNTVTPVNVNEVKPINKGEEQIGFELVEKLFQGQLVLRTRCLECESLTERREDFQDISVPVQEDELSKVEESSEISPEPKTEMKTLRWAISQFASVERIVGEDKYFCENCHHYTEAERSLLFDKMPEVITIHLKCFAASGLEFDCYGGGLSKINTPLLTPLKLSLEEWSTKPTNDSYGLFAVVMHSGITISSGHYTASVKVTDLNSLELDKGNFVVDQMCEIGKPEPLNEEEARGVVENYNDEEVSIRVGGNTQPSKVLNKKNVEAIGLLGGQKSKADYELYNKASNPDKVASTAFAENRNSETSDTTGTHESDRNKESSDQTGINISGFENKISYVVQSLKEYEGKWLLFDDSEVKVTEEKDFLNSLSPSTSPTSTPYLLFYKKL
Chain of Galactokinase (Homo sapiens) (P51570 whole entry, looked up): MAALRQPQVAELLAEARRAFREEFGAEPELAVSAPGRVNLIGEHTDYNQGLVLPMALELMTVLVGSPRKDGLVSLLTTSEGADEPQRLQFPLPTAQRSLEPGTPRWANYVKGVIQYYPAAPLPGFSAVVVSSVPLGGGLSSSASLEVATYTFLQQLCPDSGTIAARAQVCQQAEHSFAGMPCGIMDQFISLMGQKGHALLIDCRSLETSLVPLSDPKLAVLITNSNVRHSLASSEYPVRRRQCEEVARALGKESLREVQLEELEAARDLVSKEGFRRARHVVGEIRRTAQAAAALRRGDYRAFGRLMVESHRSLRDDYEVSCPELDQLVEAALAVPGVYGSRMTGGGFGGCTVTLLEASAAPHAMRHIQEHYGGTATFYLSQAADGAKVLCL
Chain of phosphoglycerate mutase (Leishmania major) (Q4Q090 1-553): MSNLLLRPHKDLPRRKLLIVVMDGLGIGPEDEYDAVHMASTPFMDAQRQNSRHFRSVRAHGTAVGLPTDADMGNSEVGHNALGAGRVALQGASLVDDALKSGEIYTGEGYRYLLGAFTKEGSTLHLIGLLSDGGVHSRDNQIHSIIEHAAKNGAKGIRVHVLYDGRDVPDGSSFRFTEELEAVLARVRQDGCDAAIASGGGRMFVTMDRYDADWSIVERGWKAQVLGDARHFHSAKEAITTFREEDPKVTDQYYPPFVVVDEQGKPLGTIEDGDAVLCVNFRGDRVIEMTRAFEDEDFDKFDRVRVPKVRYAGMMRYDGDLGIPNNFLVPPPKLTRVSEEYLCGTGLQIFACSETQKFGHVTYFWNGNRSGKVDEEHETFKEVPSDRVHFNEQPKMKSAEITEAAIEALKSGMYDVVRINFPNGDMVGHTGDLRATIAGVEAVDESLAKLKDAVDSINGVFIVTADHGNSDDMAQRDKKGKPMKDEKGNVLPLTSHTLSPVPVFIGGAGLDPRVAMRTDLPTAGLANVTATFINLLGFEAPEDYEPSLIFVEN

On to `COc1ccc(OC)c(C(O)C(C)N)c1` (stereo not given), for which the result in assay [1] and in assay [6] was inactive. Besides, the Potency result in assay [2], in assay [3], in [4], in [5], in assay [7] and in assay [8] was “inactive” each time. Besides, the Potency entry in assay [9] is “inactive”.
Turning to `NCC(O)c1cc(O)c(O)cc1F` (stereo not given), the outcome in assay [1] and in [6] was inactive. Besides, the Potency entry in assay [2], in assay [3], in assay [5], in assay [7], in [8] and in assay [9] was “inactive” throughout. Moreover, the Potency in assay [4] is 21.3 µM (active).
For `CN1CCc2cccc(Cl)c2CC1`, the result in assay [1] and in assay [6] was inactive. The Potency entry in assay [2], in assay [3], in [4], in assay [5], in [7] and in assay [8] was “inactive” throughout. In addition, in assay [9], the Potency result was “inactive”.
As for `COc1ccc2[nH]cc(CCN)c2c1`, the compound was classed as inactive in assay [1] and in [6]. Moreover, the Potency result in [2], in assay [3], in assay [4], in assay [5], in [7] and in assay [8] was “inactive” in each case. The Potency result in [9] was “inactive”.
Turning to `CCCN(CCC)C1Cc2cc(OC)c(OC)cc2C1`, the compound was called inactive in [1], in assay [6] and in [10]. Further, the Potency entry in assay [2], in assay [3], in assay [4], in assay [5], in assay [7] and in assay [8] was “inactive” each time. The Potency entry in assay [9] is “inactive”.
Consider `CC(N)c1cccc(Cl)c1Cl` (stereo not given), for which the compound was classed as inactive in assay [1] and in [6]. The Potency result in assay [2], in assay [3], in assay [4], in [5], in [7] and in [8] was “inactive” throughout. In addition, in assay [9], the Potency result is “inactive”.
With `C/C(O)=C(\C#N)C(=O)Nc1cc(Br)ccc1Br`, the result in assay [1] and in assay [6] was inactive. Moreover, the Potency entry in assay [2], in assay [3], in assay [4], in [5], in [8] and in assay [9] was “inactive” in each case.
Turning to `NC(N)=NOCC[C@H](N)C(=O)O`, the outcome in assay [1], in [6] and in [10] was inactive. For the same compound, the Potency result in assay [2], in [3], in assay [4], in [5], in assay [7] and in assay [9] was “inactive” throughout.
In the case of `C[N+]1(C)CCOC(O)(c2ccc(-c3ccc(C4(O)C[N+](C)(C)CCO4)cc3)cc2)C1` (stereo not given), in assay [1], the call was inactive. For the same compound, the Potency result in [2], in [3], in assay [4], in [5], in assay [7] and in [8] was “inactive” in each case. Also, in assay [9], the Potency result was “inactive”.
For the compound `CN1CCC(c2c[nH]c3ccc(O)cc23)CC1`, the compound was called inactive in [1] and in assay [10]. The Potency entry in assay [2], in assay [3], in assay [4], in [5], in [7] and in [8] was “inactive” throughout. In addition, the Potency entry in [9] was “inactive”.
Turning to `CN1C2CCC1CC(OC(c1ccccc1)c1ccccc1N)C2` (stereo not given), the outcome in [1] was inactive. Besides, the Potency entry in assay [2], in assay [3], in assay [4], in assay [5] and in assay [7] was “inactive” each time.
Regarding `NNC(N)=O`, the compound was classed as inactive in [1] and in assay [6]. Further, the Potency result in assay [2], in assay [4], in assay [5], in assay [7], in assay [8] and in assay [9] was “inactive” in each case.
On to `C[Se]C[C@H](N)C(=O)O`, for which the call in assay [1] and in assay [6] was inactive. For the same compound, the Potency result in assay [2], in assay [3], in assay [4], in assay [5] and in [8] was “inactive” in each case.
Consider `C=CCN1CC[C@]23c4c5ccc(O)c4O[C@H]2/C(=N/NC(=O)c2ccccc2)CC[C@@]3(O)[C@H]1C5`, for which the compound was called inactive in [1]. Moreover, the Potency result in assay [2], in [3], in assay [4], in assay [5], in assay [7] and in [8] was “inactive” in each case. The Potency entry in assay [9] is “inactive”.
On to `CCCN(CCC)[C@H]1CCc2c(F)ccc(O)c2C1`, for which the compound was classed as inactive in [1]. For the same compound, the Potency entry in assay [2], in assay [3], in assay [4], in [5], in assay [7] and in [8] was “inactive” throughout. In assay [9], the Potency result is “inactive”.
For the compound `Clc1ccc(N2CC3CCC(C2)N3)nn1`, the compound was called inactive in assay [1]. The Potency entry in assay [2], in [3], in assay [4], in assay [5], in [7] and in [8] was “inactive” each time. Besides, the Potency result in assay [9] was “inactive”.
`CC(N)[C@H](O)c1ccc(O)c(O)c1` (stereo not given in full): the call in [1] was inactive. For the same compound, the Potency result in [2], in [5], in assay [7], in [8] and in assay [9] was “inactive” in each case. Moreover, the Potency in [3] is 13.5 µM (active); in [4] it was 7.57 µM (active).
Take `CC(Cc1ccc(OCC(=O)O)cc1)NCC(O)c1cccc(Cl)c1` (stereo not given): in assay [1], the compound was called inactive. The Potency result in [2], in assay [3], in [4], in assay [5], in assay [7] and in assay [9] was “inactive” in each case.
For `C[C@]12Cc3cn4c(nc3C=C1CCC1C2CC[C@@]2(C)[C@H]1CC[C@@]2(O)C#N)nc1ccccc14` (stereo not given in full), the compound was classed as inactive in assay [1]. Moreover, in [2], the Potency is 23.1 µM (active). In addition, the Potency entry in [3], in assay [4], in assay [5], in assay [7], in assay [8] and in assay [9] was “inactive” each time.
For `CC1(C(=O)O)C2CCC(O2)C1(C)C(=O)O` (stereo not given), the call in assay [1] was inactive. Also, the Potency entry in assay [2], in assay [3], in assay [4] and in assay [5] was “inactive” in each case. The Potency in assay [9] was 7.94 µM (active).
Turning to `NC(=O)c1ccc(OCC(O)CN2CC=C(c3ccc(F)cc3)CC2)cc1` (stereo not given), the compound was called inactive in assay [1] and in [6]. For the same compound, the Potency entry in [2], in assay [4], in assay [5], in [7], in [8] and in assay [9] was “inactive” each time.
Turning to `NC(=O)COc1c(F)cc(SCCNS(=O)(=O)c2ccccc2)cc1F`, the compound was classed as inactive in [1]. In addition, the Potency result in [2], in assay [3], in assay [4], in assay [5] and in assay [9] was “inactive” in each case.
Take `O=[N+]([O-])c1ccc2nc(N3CCNCC3)ccc2c1`: the compound was called inactive in [1]. The Potency entry in assay [2], in [3], in assay [4], in assay [5] and in assay [7] was “inactive” each time.
For `Nc1ccc(CCN2CCN(c3cccc(C(F)(F)F)c3)CC2)cc1`, the call in assay [1] and in [6] was inactive. Also, the Potency entry in [2], in assay [4], in [5], in [7] and in assay [8] was “inactive” each time.
In the case of `Clc1cc(I)cc(Cl)c1NC1=NCCN1`, in [1], the call was inactive. Also, the Potency entry in assay [2], in assay [3], in assay [4], in assay [5], in [7] and in [8] was “inactive” throughout. Moreover, the Potency result in [9] is “inactive”.
Consider `COc1ccc2c(c1)[C@@]13CCCC[C@H]1[C@@H](C2)NCC3`, for which the outcome in [1] was inactive. For the same compound, the Potency entry in [2], in [3], in [4], in [5] and in assay [8] was “inactive” throughout.
For `CCS(=O)(=O)Nc1cccc(C(=C2CCCCC2)c2cnc[nH]2)c1`, the outcome in assay [1] and in assay [6] was inactive. The Potency entry in assay [2], in [3], in [4], in assay [5], in [8] and in assay [9] was “inactive” throughout.
As for `OCc1cnc[nH]1`, the outcome in assay [1] and in assay [6] was inactive. The Potency result in [2], in assay [4], in [5], in [7], in [8] and in assay [9] was “inactive” throughout.
